For 32 compounds, outcome results are on record in PubChem BioAssay AID651642 (Sanford-Burnham Center for Chemical Genomics, 2012).

Molecules are shown by their SMILES. Calls of active or inactive are those of the source.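 Rule for the calls: active = average half-effect concentration of 10 µM or less in every one of the four cell panels; inactive = the rest.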

In the assay the test system is HL-1. In words: protection of cardiomyocytes from stress damage, SAR follow-up, cell-based, panel, H9c2 and HL-1, H2O2, 2-deoxyglucose, ATP luminescence (AID 651642). Conditions: H9c2/HL-1 cardiomyocyte 2-deoxyglucose damage, mean of runs, with 2-deoxyglucose.
Turning to `COc1cc(-c2cc(C(=O)Nc3cccc(C(C)=O)c3)c3ccc(Cl)cc3n2)cc(OC)c1OC`, the compound was called inactive.
The same measure for `COc1cc(-c2cc(C(=O)Nc3cccc(C(N)=O)c3)c3ccccc3n2)cc(OC)c1OC`: “inactive”; for `COc1cc(-c2cc(C(=O)Nc3cccc(C(=O)NCc4ccccc4)c3)c3ccccc3n2)cc(OC)c1OC`: “active”; for `COc1cc(-c2cc(C(=O)NCC(=O)Nc3cccc(C(C)=O)c3)c3cccc(Cl)c3n2)cc(OC)c1OC`: “active”.
Take `COC(=O)CNC(=O)c1cc(-c2cc(OC)c(OC)c(OC)c2)nc2ccccc12`: the call was inactive.
In the case of `COc1cc(-c2cc(C(=O)NCC(=O)O)c3ccccc3n2)cc(OC)c1OC`, the result was inactive.
Turning to `CCOC(=O)c1cccc(NC(=O)CNC(=O)c2cc(-c3cc(OC)c(OC)c(OC)c3)nc3ccccc23)c1`, the result was inactive.
Regarding `COc1ccc2c(c1OC)C(=O)N1c3ccccc3C(=O)N(Cc3ccc(C)cc3C)C21` (configuration not stated), the call was inactive.
On to `COc1cc(-c2cc(C(=O)NCC(=O)Nc3ccc(C(C)=O)cc3)c3ccccc3n2)cc(OC)c1OC`, for which the result was inactive.
`COc1cc(-c2cc(C(=O)NCC(=O)Nc3ccc(C(C)=O)cc3)c3cc(C)ccc3n2)cc(OC)c1OC`: the compound was classed as active.
Turning to `COc1cc(-c2cc(C(=O)Nc3cccc(-c4nn[nH]n4)c3)c3ccccc3n2)cc(OC)c1OC`, the compound was classed as inactive.
On to `COc1ccc2c(c1OC)C(=O)N1c3ccccc3C(=O)N(Cc3ccccc3)C21` (configuration not stated), for which the result was inactive.
The same measure for `COc1ccc2nc(-c3cc(OC)c(OC)c(OC)c3)cc(C(=O)NCC(=O)Nc3cccc(C(C)=O)c3)c2c1`: “active”; for `COc1ccc2c(c1OC)C(=O)N1c3ccccc3C(=O)N(Cc3cccc(F)c3)C21` (configuration not stated): “active”.
The same measure for `CCOC(=O)c1cccc(NC(=O)c2cc(-c3cc(OC)c(OC)c(OC)c3)nc3ccc(Cl)cc23)c1`: “inactive”.
On to `COc1cccc(CNC(=O)CNC(=O)c2cc(-c3cc(OC)c(OC)c(OC)c3)nc3ccccc23)c1`, for which the compound was called inactive.
The entry for `CCOC(=O)c1cccc(NC(=O)c2cc(-c3cc(OC)c(OC)c(OC)c3)nc3cc(Cl)ccc23)c1` is “inactive”; for `CCOC(=O)c1cccc(NC(=O)CNC(=O)c2cc(-c3cc(OC)c(OC)c(OC)c3)nc3ccc(C)cc23)c1` it is “active”.
On to `CCOC(=O)c1cccc(NC(=O)c2cc(-c3cc(OC)c(OC)c(OC)c3)nc3ccc(F)cc23)c1`, for which the result was inactive.
`CCOC(=O)c1cccc(NC(=O)CNC(=O)c2cc(-c3cc(OC)c(OC)c(OC)c3)nc3ccc(OC)cc23)c1`: the call was active.
As to `COc1ccc2c(c1OC)C(=O)N1c3ccccc3C(=O)N(Cc3ccc(F)cc3)C21` (configuration not stated), the compound was called inactive.
Consider `COc1ccc2c(c1OC)C(=O)N1c3ccccc3C(=O)N(Cc3cccc(C)c3)C21` (configuration not stated), for which the call was inactive.
In the case of `COc1cc(-c2cc(C(=O)NCC(=O)Nc3cccc(C(C)=O)c3)c3ccccc3n2)cc(OC)c1OC`, the result was active.
`COc1cc(-c2cc(C(=O)Nc3cccc(C(=O)NC4CC4)c3)c3ccccc3n2)cc(OC)c1OC`: the outcome was active.
On to `COc1ccc2c(c1OC)C(=O)N1c3ccccc3C(=O)N(Cc3cccc(Cl)c3Cl)C21` (configuration not stated), for which the call was active.
As for `COc1cc(-c2cc(C(=O)Nc3cccc(C(=O)Nc4ccccc4)c3)c3ccccc3n2)cc(OC)c1OC`, the call was active.
In the case of `COc1ccc2c(c1OC)C(=O)N1c3ccccc3C(=O)N(Cc3ccccc3C)C21` (configuration not stated), the outcome was active.
The entry for `CCOC(=O)c1cccc(NC(=O)CNC(=O)c2cc(-c3cc(OC)c(OC)c(OC)c3)nc3ccc(Br)cc23)c1` is “active”; for `COc1ccc2c(c1OC)C(=O)N1c3ccccc3C(=O)N(Cc3ccccn3)C21` (configuration not stated) it is “inactive”.
For `COc1cc(-c2cc(C(=O)Nc3cccc(C#N)c3)c3ccccc3n2)cc(OC)c1OC`, the compound was classed as inactive.
On to `CCOC(=O)c1ccccc1NC(=O)c1cc(-c2cc(OC)c(OC)c(OC)c2)nc2ccccc12`, for which the compound was called inactive.
Turning to `COc1cc(-c2cc(C(=O)Nc3cccc(C(C)=O)c3)c3ccccc3n2)cc(OC)c1OC`, the call was active.
